Counter-ions that a name gives are not always drawn.

For the experiment, the system named is Saccharomyces cerevisiae BY4741 SeMeCo community. The experiment is described as follows: z-score of subpopulation abundance vs DMSO median, subpopulation auxotrophic for HU; higher = larger share of this subpopulation than in DMSO controls. As to conditions: 10 µM; 24 h; SM minimal medium; subpopulation (auxotrophy): HU. The procedure:
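Fluorescent four-plasmid SeMeCo (self-establishing metabolically cooperating S. cerevisiae BY4741 community; plasmids pH-mRuby2, pL-mWasabi, pU-eCFP, pM-TagRFP657) was grown 24 h in minimal SM medium with each Selleck FDA-approved drug at 10 µM in 384-well plates. Cells were fixed and imaged by high-content confocal microscopy. For each auxotrophic subpopulation (and the prototroph), a z-score gives the deviation from the DMSO vehicle-control population median.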
Regarding `CCCCCCCCCCCCCCCCCCOP(=O)([O-])OC1CC[N+](C)(C)CC1` [Perifosine (KRX-0401)], the “z-score of subpopulation abundance” value was determined as 8.89.

Regarding `CC1(C)S[C@@H]2[C@H](NC(=O)[C@H](NC(=O)N3CCN(S(C)(=O)=O)C3=O)c3ccccc3)C(=O)N2[C@H]1C(=O)O` [Mezlocillin Sodium], the “z-score of subpopulation abundance” value worked out at 0.3.

Turning to `COc1cc(NS(=O)(=O)c2ccc(N)cc2)ncn1` [Sulfamonomethoxine], the “z-score of subpopulation abundance” value amounted to 0.5.

With `C[N+](C)(C)CCOC(=O)CCC(=O)OCC[N+](C)(C)C` [Succinylcholine Chloride Dihydrate], the “z-score of subpopulation abundance” value was -0.93.

In the case of `CC1=C[C@H]2C(=O)O[C@H]3C[C@@H](C/C=C(\C)C[C@@H](C)/C=C/C=C4\CO[C@H](/C1=N\O)[C@@]42O)O[C@@]1(CC[C@H](C)[C@@H](C)O1)C3.CC[C@H]1O[C@]2(CC[C@@H]1C)C[C@@H]1C[C@@H](C/C=C(\C)C[C@@H](C)/C=C/C=C3\CO[C@@H]4/C(=N\O)C(C)=C[C@@H](C(=O)O1)[C@]34O)O2` [Milbemycin Oxime], the “z-score of subpopulation abundance” value was found to be 0.42.

As for `C[C@]12CC[C@@H]3c4ccc(O)cc4CC[C@H]3[C@@H]1C[C@@H](O)[C@@H]2O` [Estriol], the “z-score of subpopulation abundance” value is -0.16.

As to `C#C[C@]1(OC(C)=O)CC[C@H]2[C@@H]3CCC4=C[C@@H](OC(C)=O)CC[C@@H]4[C@H]3CC[C@@]21C` [Ethynodiol diacetate], the “z-score of subpopulation abundance” value was -0.23.

As for `Nc1ccc(S(=O)(=O)NC(=O)c2ccccc2)cc1` [Sulfabenzamide], the “z-score of subpopulation abundance” value was -0.03.

For the compound `OCCN1CCN(CC/C=C2/c3ccccc3Sc3ccc(C(F)(F)F)cc32)CC1` [Flupenthixol dihydrochloride], the “z-score of subpopulation abundance” value was determined as 0.56.

Consider `O=C(O[C@H]1CN2CCC1CC2)N1CCc2ccccc2[C@@H]1c1ccccc1` [Solifenacin succinate], for which the “z-score of subpopulation abundance” value is 0.28.

With `C[N+]1(C)CCC(=C(c2ccccc2)c2ccccc2)CC1` [Diphemanil Methylsulfate], the “z-score of subpopulation abundance” value is -0.13.

In the case of `CC1=CC[C@@](O)(C(C)C)CC1` [Terpinen-4-ol], the “z-score of subpopulation abundance” value is 0.31.

Take `CO[C@H]1C[C@@H]2CC[C@@H](C)[C@@](O)(O2)C(=O)C(=O)N2CCCC[C@H]2C(=O)O[C@H]([C@H](C)C[C@@H]2CC[C@@H](OP(C)(C)=O)[C@H](OC)C2)CC(=O)[C@H](C)/C=C(\C)[C@@H](O)[C@@H](OC)C(=O)[C@H](C)C[C@H](C)/C=C/C=C/C=C/1C` [Ridaforolimus (Deforolimus, MK-8669)]: the “z-score of subpopulation abundance” value amounted to 25.9.

As for `Cc1nnc(NS(=O)(=O)c2ccc(N)cc2)s1` [Sulfamethizole], the “z-score of subpopulation abundance” value was -0.26.

In the case of `CCOc1cc(NC(C)=O)ccc1C(=O)OC` [Ethopabate], the “z-score of subpopulation abundance” value is -0.22.

On to `CC(C(=O)O)c1ccc2c(c1)[nH]c1ccc(Cl)cc12` (stereo not given) [Carprofen], for which the “z-score of subpopulation abundance” value was -2.04.

Consider `CN1CCCN=C1/C=C/c1cccs1` [Pyrantel Pamoate], for which the “z-score of subpopulation abundance” value was 0.04.

As to `Cc1nnc(SCC2=C(C(=O)O)N3C(=O)[C@@H](NC(=O)Cn4cnnn4)[C@H]3SC2)s1` [Cefazolin Sodium], the “z-score of subpopulation abundance” value stood at 2.2.

Consider `Cc1cc(/C=C/c2ccc3cc(N(C)C)ccc3[n+]2C)c(C)n1-c1ccccc1` [pyrvinium], for which the “z-score of subpopulation abundance” value was -0.67.

Regarding `CN1CCC[C@@H]1Cc1c[nH]c2ccc(CCS(=O)(=O)c3ccccc3)cc12` [Eletriptan HBr], the “z-score of subpopulation abundance” value is -1.27.

On to `COCC1=C(C(=O)OC(C)OC(=O)OC(C)C)N2C(=O)[C@@H](NC(=O)/C(=N\OC)c3csc(N)n3)[C@H]2SC1` (stereo not given in full) [Cefpodoxime proxetil], for which the “z-score of subpopulation abundance” value was determined as 0.99.

On to `Cn1nnnc1SCC1=C(C(=O)O)N2C(=O)[C@@H](NC(=O)[C@H](OC=O)c3ccccc3)[C@H]2SC1` [Cefamandole nafate], for which the “z-score of subpopulation abundance” value stood at 0.51.

On to `CCN(CC)CCNC(=O)c1cc(Cl)c(N)cc1OC` [Metoclopramide HCl], for which the “z-score of subpopulation abundance” value is -0.72.

For the compound `CCn1cc(C(=O)O)c(=O)c2cc(F)c(N3CCNC(C)C3)c(F)c21` (stereo not given) [Lomefloxacin HCl], the “z-score of subpopulation abundance” value was 0.12.

On to `CO[C@@]1(NC(=O)CSC[C@@H](N)C(=O)O)C(=O)N2C(C(=O)O)=C(CSc3nnnn3C)CS[C@@H]21` [Cefminox Sodium], for which the “z-score of subpopulation abundance” value was found to be 0.16.

`O=c1[nH]cnc2c1ncn2[C@@H]1O[C@H](CO)[C@@H](O)[C@H]1O` [Isoprinosine]: the “z-score of subpopulation abundance” value is -0.35.

With `CC(C)(O/N=C(\C(=O)N[C@@H]1C(=O)N2C(C(=O)[O-])=C(C[n+]3ccccc3)CS[C@H]12)c1csc(N)n1)C(=O)O` [Ceftazidime], the “z-score of subpopulation abundance” value came out at 0.43.

Regarding `CC1CCc2c(N3CCC(O)CC3)c(F)cc3c(=O)c(C(=O)O)cn1c23` (stereo not given) [Nadifloxacin], the “z-score of subpopulation abundance” value turned out to be 0.43.

`CO[C@H]1C[C@@H]2CC[C@@H](C)[C@@](O)(O2)C(=O)C(=O)N2CCCC[C@H]2C(=O)O[C@H]([C@H](C)C[C@@H]2CC[C@H](n3cnnn3)[C@H](OC)C2)CC(=O)[C@H](C)/C=C(\C)[C@@H](O)[C@@H](OC)C(=O)[C@H](C)C[C@H](C)/C=C/C=C/C=C/1C` [Zotarolimus(ABT-578)]: the “z-score of subpopulation abundance” value is 23.5.

For the compound `C#C[C@]1(O)CC[C@H]2[C@@H]3CCc4cc(O)ccc4[C@H]3CC[C@@]21C` [Ethinyl Estradiol], the “z-score of subpopulation abundance” value was found to be 0.01.

Consider `CC1(C)CC[C@]2(C(=O)O)CC[C@]3(C)C(=CC[C@@H]4[C@@]5(C)CC[C@H](O)C(C)(C)[C@@H]5CC[C@]43C)[C@@H]2C1` [Oleanolic Acid], for which the “z-score of subpopulation abundance” value turned out to be 0.23.

Consider `O=C(Nc1cccc(C2=NCCN2)c1)Nc1cccc(C2=NCCN2)c1` [Imidocarb dipropionate], for which the “z-score of subpopulation abundance” value came to 0.05.

Regarding `CN[C@@H]1[C@@H](O[C@H]2O[C@H](CO)[C@@H](N)[C@H](O)[C@H]2O)OC2C[C@@H](N)[C@@H](O[C@H]3[C@H](O)[C@@H](O)[C@H](N)C[C@@H]3N)OC2[C@@H]1O` (stereo not given in full) [Apramycin Sulfate], the “z-score of subpopulation abundance” value was -0.09.

Take `Nc1nc2c(ncn2COCCO)c(=O)[nH]1` [Aciclovir]: the “z-score of subpopulation abundance” value was -0.91.

Consider `COc1c(N2CCNC(C)C2)c(F)cc2c(=O)c(C(=O)O)cn(C3CC3)c12` (stereo not given) [Gatifloxacin], for which the “z-score of subpopulation abundance” value came out at 0.38.

Take `CC1(C)S[C@@H]2[C@H](NC(=O)Cc3ccccc3)C(=O)N2[C@H]1C(=O)O` [Penicillin G Sodium]: the “z-score of subpopulation abundance” value was -0.78.

In the case of `CCOC(=O)C1=C[C@]2(CC)CCCN3CCc4c(n1c1ccccc41)[C@@H]32` [Vinpocetine], the “z-score of subpopulation abundance” value was -0.02.

For `CC1(C)S[C@@H]2[C@H](NC(=O)[C@H](N)c3ccccc3)C(=O)N2[C@H]1C(=O)OCOC(=O)[C@@H]1N2C(=O)C[C@H]2S(=O)(=O)C1(C)C` [Sultamicillin], the “z-score of subpopulation abundance” value was 2.39.

As for `CC1=C(C(=O)O)N2C(=O)[C@@H](NC(=O)[C@H](N)C3=CCC=CC3)[C@H]2SC1` [Cephradine monohydrate], the “z-score of subpopulation abundance” value was determined as 0.11.

As for `CCc1nn(CCCN2CCN(c3cccc(Cl)c3)CC2)c(=O)n1CCOc1ccccc1` [Nefazodone hydrochloride], the “z-score of subpopulation abundance” value was found to be 0.21.

For the origin of these results see the supplement of paper PMC8975748.
